Results reported in the supplement of paper PMC11732987, “Enantioselective OTUD7B fragment discovery through chemoproteomics screening and high-throughput optimisation” (Communications Chemistry, 2025).

Tests used:
Assay in all cases: log2 ratio of Biotin-Ahx-Ub-VS probe labelling (fragment/DMSO); higher = less target engagement (more negative = stronger competition), active = hit call of the paper (q ≤ 0.05, log2 ratio ≤ -1)
Conditions in all cases: compound concentration: 200 uM; treatment time: 3 h
USP34 = USP34 (UniProt Q70CQ2)
USP34, sequence (Q70CQ2 whole entry, the tested form may be a part): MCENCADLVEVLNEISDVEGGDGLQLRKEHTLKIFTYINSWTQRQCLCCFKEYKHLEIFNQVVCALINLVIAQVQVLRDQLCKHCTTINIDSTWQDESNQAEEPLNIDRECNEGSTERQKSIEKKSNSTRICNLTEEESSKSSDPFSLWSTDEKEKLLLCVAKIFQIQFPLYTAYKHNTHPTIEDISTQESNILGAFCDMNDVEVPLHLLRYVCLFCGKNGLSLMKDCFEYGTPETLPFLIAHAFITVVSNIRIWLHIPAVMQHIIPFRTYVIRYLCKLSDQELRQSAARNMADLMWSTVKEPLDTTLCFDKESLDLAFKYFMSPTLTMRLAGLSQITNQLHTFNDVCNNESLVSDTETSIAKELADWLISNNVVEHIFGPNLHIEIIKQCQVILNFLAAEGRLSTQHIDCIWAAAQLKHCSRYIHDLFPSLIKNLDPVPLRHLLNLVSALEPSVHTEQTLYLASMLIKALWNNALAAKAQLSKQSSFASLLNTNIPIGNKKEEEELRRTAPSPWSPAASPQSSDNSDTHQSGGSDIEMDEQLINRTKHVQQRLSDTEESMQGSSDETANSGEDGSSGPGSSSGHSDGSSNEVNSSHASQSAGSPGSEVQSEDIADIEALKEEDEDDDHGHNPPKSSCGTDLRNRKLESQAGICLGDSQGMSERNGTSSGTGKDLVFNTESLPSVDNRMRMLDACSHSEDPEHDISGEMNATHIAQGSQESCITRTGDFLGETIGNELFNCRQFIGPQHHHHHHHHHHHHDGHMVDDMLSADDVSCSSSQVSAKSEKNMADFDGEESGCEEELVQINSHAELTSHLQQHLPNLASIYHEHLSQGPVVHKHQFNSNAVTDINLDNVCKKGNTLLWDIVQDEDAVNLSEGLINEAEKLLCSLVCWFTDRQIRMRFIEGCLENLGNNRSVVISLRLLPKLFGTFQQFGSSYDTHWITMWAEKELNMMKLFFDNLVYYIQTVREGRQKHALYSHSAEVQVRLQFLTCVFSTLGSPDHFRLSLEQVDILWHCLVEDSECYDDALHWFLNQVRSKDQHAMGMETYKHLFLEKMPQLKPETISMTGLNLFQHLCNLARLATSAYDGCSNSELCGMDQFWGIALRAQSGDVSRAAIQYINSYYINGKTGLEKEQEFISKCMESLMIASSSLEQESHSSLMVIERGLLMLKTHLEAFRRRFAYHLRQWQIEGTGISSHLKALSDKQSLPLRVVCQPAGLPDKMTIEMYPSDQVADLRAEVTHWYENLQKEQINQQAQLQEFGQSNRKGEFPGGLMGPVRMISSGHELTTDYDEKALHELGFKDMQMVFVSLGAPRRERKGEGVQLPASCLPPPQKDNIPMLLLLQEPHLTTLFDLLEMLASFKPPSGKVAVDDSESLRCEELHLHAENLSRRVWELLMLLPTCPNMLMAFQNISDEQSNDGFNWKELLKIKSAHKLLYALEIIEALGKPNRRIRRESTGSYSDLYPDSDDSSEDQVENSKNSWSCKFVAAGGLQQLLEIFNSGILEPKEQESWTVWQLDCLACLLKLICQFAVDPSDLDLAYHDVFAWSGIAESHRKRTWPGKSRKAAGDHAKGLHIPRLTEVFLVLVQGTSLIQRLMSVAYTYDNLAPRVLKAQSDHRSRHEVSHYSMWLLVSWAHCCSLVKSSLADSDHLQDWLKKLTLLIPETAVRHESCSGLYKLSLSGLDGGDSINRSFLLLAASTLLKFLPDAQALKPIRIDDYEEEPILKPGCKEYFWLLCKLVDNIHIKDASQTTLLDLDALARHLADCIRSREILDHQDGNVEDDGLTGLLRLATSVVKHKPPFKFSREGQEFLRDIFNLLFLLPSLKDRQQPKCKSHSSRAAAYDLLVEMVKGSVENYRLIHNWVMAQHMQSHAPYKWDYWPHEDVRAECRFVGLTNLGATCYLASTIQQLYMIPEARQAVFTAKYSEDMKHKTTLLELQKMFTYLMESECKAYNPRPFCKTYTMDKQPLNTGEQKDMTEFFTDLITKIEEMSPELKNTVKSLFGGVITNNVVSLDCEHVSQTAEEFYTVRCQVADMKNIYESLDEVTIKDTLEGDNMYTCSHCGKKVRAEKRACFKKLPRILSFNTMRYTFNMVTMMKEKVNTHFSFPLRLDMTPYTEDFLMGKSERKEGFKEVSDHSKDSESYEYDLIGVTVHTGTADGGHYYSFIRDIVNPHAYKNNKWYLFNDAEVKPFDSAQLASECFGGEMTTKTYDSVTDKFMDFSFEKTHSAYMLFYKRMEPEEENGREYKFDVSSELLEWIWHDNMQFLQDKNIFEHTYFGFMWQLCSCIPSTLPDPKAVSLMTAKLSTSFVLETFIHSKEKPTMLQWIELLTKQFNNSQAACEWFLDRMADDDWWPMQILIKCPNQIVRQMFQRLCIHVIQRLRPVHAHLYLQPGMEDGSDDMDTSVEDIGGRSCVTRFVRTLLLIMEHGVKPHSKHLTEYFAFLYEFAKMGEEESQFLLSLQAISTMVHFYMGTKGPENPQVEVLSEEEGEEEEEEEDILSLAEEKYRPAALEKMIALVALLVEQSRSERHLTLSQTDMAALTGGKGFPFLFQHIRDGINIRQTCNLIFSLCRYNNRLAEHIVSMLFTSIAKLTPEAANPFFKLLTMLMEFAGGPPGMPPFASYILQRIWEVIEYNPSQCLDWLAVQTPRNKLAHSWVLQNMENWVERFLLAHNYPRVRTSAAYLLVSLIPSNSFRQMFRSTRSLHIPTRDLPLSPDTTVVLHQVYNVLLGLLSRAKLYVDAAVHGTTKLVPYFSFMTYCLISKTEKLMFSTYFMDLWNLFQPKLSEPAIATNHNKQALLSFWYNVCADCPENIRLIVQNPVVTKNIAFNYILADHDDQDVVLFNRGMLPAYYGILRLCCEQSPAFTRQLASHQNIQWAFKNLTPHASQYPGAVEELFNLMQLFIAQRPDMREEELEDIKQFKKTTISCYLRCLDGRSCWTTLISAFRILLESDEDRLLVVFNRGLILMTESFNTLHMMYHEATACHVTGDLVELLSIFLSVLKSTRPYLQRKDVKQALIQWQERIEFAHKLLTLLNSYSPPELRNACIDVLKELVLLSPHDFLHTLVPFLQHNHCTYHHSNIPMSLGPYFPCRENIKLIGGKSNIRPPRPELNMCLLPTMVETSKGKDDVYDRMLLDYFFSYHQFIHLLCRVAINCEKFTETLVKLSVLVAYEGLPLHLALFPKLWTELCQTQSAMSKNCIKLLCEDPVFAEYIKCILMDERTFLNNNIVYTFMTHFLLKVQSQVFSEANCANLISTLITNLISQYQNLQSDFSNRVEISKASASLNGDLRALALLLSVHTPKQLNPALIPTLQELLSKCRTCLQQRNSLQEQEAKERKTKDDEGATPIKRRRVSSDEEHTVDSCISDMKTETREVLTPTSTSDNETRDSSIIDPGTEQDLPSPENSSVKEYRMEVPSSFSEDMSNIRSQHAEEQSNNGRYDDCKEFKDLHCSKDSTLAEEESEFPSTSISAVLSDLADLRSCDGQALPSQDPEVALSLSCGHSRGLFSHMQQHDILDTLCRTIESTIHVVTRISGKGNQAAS
In short: (§1)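 Labelling with Biotin-Ahx-Ub-VS (0.5 µM final, 1 h) followed a 3 h triplicate treatment of HEK293T lysate (495 µg per sample, Tris/CHAPS/IGEPAL buffer with protease inhibitors) with fragment at 200 µM or vehicle. Labelled DUBs were NeutrAvidin-enriched, digested with LysC and trypsin, and run by diaPASEF LC-MS/MS. The values, average log2 fragment/vehicle ratios by unpaired t-test, come from global-median-normalised Spectronaut label-free quantities. Proteins with ≥2 unique peptides were used.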

USP36 = target: T1, USP36 (UniProt Q9P275)
T1 sequence (whole entry): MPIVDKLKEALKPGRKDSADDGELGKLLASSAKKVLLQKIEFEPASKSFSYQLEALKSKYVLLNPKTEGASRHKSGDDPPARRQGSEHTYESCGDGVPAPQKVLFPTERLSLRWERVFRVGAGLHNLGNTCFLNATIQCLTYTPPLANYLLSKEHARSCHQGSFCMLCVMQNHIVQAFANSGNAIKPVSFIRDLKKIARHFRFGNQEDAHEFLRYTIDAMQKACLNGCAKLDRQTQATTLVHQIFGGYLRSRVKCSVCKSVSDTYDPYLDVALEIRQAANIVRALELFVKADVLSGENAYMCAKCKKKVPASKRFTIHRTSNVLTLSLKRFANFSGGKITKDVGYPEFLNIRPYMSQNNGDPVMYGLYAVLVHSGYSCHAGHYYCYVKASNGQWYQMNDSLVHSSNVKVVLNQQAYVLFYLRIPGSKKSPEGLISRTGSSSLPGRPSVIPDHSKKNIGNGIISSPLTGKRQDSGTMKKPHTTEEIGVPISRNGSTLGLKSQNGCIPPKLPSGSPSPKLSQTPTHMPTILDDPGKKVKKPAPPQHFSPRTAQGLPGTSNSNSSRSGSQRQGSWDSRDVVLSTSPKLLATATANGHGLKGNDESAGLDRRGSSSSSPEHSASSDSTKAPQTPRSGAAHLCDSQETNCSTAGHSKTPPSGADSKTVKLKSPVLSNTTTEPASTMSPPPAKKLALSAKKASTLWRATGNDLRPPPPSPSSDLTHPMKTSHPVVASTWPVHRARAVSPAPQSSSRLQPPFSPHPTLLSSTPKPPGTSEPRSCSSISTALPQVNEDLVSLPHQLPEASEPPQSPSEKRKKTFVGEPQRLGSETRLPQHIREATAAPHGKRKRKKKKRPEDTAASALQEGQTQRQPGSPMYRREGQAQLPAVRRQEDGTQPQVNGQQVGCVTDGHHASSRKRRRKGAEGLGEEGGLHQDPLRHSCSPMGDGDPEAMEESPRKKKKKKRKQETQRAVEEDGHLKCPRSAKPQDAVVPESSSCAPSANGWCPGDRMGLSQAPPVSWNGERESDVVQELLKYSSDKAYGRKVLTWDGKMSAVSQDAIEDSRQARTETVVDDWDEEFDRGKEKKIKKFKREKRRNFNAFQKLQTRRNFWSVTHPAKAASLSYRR
In short: as §1

USP38 = target: T2, USP38 (UniProt Q8NB14)
T2 sequence (whole entry): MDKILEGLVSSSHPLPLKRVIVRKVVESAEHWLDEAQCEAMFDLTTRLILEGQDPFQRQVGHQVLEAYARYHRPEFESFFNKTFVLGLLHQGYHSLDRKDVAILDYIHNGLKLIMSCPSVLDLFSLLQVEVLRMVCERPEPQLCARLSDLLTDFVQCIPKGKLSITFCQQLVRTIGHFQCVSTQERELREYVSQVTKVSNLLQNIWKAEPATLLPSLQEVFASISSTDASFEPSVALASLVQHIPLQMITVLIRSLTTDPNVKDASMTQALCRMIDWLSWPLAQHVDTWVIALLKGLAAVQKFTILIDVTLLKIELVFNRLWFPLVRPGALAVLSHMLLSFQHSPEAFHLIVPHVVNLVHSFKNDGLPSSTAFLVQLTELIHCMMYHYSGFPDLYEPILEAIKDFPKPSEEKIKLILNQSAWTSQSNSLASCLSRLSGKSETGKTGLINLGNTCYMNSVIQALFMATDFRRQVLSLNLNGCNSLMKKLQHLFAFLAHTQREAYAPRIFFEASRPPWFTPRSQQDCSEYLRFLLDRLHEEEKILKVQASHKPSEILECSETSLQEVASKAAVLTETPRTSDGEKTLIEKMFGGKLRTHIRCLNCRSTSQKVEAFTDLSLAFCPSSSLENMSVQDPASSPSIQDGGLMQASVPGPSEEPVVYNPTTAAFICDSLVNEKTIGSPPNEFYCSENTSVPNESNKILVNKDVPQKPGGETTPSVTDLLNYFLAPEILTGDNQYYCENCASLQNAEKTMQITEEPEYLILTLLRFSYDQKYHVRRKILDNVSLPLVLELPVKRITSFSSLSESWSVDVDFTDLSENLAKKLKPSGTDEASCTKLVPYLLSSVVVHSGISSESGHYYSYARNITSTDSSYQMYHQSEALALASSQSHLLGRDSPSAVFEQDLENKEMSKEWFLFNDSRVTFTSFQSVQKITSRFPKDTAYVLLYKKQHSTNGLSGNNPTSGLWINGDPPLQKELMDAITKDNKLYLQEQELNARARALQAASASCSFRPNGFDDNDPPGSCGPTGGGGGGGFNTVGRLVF
In short: as §1

USP39 = target: T3, USP39 (UniProt Q53GS9)
T3 sequence (whole entry): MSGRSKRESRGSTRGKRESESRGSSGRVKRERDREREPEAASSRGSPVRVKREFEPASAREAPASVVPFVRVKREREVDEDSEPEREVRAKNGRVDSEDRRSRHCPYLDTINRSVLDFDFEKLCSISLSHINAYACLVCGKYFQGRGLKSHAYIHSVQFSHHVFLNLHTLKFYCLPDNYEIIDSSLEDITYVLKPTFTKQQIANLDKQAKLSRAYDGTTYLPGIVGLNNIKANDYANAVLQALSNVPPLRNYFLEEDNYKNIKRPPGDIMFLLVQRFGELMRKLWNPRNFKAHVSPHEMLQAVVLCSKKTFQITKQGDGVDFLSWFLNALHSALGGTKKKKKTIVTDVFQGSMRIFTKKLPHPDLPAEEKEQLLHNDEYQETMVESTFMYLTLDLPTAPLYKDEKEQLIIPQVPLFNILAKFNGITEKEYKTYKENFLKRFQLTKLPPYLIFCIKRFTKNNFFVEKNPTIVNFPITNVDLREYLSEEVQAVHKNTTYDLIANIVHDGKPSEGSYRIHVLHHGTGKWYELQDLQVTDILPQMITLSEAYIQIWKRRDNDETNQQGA
In short: as §1

USP4 = target: T4, USP4 (UniProt Q13107)
T4 sequence (whole entry): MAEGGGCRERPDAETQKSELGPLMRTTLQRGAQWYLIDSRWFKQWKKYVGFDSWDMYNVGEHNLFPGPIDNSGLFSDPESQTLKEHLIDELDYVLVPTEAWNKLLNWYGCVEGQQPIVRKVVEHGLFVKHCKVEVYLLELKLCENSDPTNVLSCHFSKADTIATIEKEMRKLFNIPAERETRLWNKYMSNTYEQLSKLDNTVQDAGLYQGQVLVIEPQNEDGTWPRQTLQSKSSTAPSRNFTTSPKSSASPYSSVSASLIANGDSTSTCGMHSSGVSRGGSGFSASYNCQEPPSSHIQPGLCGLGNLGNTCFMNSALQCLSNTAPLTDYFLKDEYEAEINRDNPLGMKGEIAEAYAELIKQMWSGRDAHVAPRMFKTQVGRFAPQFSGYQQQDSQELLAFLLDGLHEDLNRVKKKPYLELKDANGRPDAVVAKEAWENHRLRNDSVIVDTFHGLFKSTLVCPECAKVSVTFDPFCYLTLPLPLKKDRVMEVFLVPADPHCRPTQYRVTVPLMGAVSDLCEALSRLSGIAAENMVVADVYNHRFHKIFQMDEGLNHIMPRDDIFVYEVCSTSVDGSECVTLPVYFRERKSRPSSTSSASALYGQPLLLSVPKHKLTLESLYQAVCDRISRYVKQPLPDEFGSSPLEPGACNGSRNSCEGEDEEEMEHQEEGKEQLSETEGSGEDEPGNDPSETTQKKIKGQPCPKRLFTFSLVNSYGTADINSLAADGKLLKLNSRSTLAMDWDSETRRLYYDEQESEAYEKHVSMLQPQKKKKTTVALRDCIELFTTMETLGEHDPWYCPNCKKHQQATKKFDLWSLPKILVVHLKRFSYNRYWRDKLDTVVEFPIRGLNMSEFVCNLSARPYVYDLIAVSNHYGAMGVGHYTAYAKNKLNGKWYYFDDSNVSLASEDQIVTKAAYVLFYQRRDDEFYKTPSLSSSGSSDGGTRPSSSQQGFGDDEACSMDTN
In short: as §1

Measured: log2 ratio of Biotin-Ahx-Ub-VS probe labelling

Cc1cc(C(=O)NC2CCN(C(=O)CCl)CC2)no1
inactive: USP34 -0.22 | USP36 -0.0502 | USP38 0.122 | USP39 0.0572 | USP4 -0.111
